# Sampled rows, rich in hits. Any-hit rate of the full collection: about 6.1%.
# D1 PAM = human D1 dopamine receptor positive modulation. P21728. HEK293 TREx D1 cells, calcium flux, dopamine EC20 potentiation. potentiation, % at 10 µM. 0.036% of 360,000 active. AID 504651; in the data active = potentiation above about 30%; also: 0% is about no effect
# Target sequence (P21728 whole entry, looked up): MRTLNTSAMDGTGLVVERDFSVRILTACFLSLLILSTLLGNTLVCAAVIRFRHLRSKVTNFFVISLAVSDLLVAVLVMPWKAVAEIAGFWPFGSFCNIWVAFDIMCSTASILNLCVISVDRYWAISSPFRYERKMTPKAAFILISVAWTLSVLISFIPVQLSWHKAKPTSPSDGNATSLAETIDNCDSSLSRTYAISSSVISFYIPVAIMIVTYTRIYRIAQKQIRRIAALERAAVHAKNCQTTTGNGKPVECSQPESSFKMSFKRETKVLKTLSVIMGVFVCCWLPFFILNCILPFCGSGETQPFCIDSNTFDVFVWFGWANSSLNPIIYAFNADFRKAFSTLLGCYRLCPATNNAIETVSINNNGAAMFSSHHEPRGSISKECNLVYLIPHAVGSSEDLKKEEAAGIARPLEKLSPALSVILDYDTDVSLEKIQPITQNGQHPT
# D3 antag = blocks the human D3 dopamine receptor. max response, negative = inhibition, %. 2.5% of 360,000 active. P35462. D3R cells, DiscoveRx beta-arrestin luminescence, antagonist mode; active compounds read low; in the data active = max response below about -50%; also: % is scaled to controls: 0 for no effect and ±100 for the full control effect
#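 Cells plated overnight at 1500 cells/well, then exposed to library compounds with dopamine controls for 90 minutes at 37 degrees C. DiscoveRx reagent added for 30–60 minutes at room temperature; luminescence read, quantitative HTS format.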
# D1 antagonist = blocks dopamine activation of the human D1 receptor. activity change, negative = inhibition, % at 10 µM. P21728. HEK293 TREx D1 cells, calcium flux, dopamine EC80; active compounds read low. 3.2% of 360,000 active. AID 504652; in the data active = activity change below about -30%; also: % is scaled to controls: 0 for no effect and ±100 for the full control effect
#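 Tetracycline-induced HEK293 T-REx cells with force-coupled D1 receptor were loaded with a no-wash calcium dye. Compound was added after a 10 s baseline and read kinetically for 180 s; EC80 dopamine was then added and calcium flux followed another 180 s.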
# ERG Ets-DNA blk = blocks human ERG Ets domain binding to DNA; fluorescence polarization, His-ERG Ets domain / labelled DNA; Potency, µM (top dose mostly 76.9 µM), without a hit: top-dose FP activity, negative = inhibition, hits mostly inhibitors; 0.028% of 370,000 active; AID 624246; P11308; active = well fitted inhibition curve with a large enough effect in the polarisation, with a control signal flat; the % refers to the polarisation;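 also: polarization taken with two DNA probes labelled with fluorescein and Texas red; potency is read from the fitted curve at half-maximal effect; % of control where 0% means no effect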
#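 His-tagged ERG Ets domain (1 uM in the protein solution; 300mM KCl, 50mM Tris-HCl, 1mM EDTA, 1mM DTT, pH 7.5) received compound, then a probe mix of 5 nM fluorescein-DNA and 100nM Texas-615-DNA. Fluorescence polarization was read for both dyes.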
# D1 ag = human D1 receptor agonism | P21728 | HEK293 T-REx D1 cells, calcium flux, agonist mode | activation, % at 2 µM | 1% of 360,000 active | AID 504660; in the data active = activation above about 30%; also: 0% is about no effect
#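 Agonism was scored from calcium flux recorded over 180 s (1 read/s) after pintool compound addition, following a 10-cycle baseline. Cells were inducible force-coupled HEK293 TREx D1, plated overnight at 30 C and loaded with no-wash calcium dye.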
# DRD3 agonist = D3 dopamine receptor (human) agonism. P35462. max activation, %. 0.58% of 410,000 active. AID 652048. D3R DiscoveRx beta-arrestin cells, luminescence, 90 min; in the data active = max activation above about 30%; also: 0% is about no effect
#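 Agonist-mode cell screen: cells plated at 1500/well and incubated overnight at 37 °C, then exposed to library compounds for 90 min at 37 °C. Detection reagent was added for 30–60 min at room temperature, and luminescence was read.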
# Numbers without * were called inactive; . = not tested or not shown.
SMILES,D1 PAM,D3 antag,D1 antagonist,ERG Ets-DNA blk,D1 ag,DRD3 agonist
COc1ccc(CNC2CCN(Cc3ccccc3)CC2)cc1,-8.4,-25.7,19.1,-12.0%,32.2*,-10.1
CCOc1c(Cl)cc(Cl)cc1CNCCSc1nnnn1C,-2.5,.,3.2,-11.1%,4.4,1.1
CC(C)C(NS(=O)(=O)c1cccc(C(F)(F)F)c1)C(=O)NCc1cccs1 (stereo not given),-2.8,-1.6,-3.1,-4.0%,-0.7,-0.1
Cc1ccccc1CC1(CO)CCCN(C(=O)c2cccc(Cl)c2)C1 (stereo not given),-1.2,43.8,3.0,-2.9%,1.4,3.4
CCC(C)NCCOCCOc1ccc(F)cc1 (stereo not given),-5.3,-65.7*,-0.5,-4.7%,3.0,-8.8
O=C(CSc1nc2ccccc2c(=O)n1NC(=O)Cc1ccccc1)NCc1ccccc1,-8.8,16.8,-32.2*,2.1%,6.5,11.1
Cc1nc(SCC(=O)Nc2ccc(F)cc2)c(C#N)c(C)c1CC(=O)c1ccc(Br)cc1,-1.3,-10.4,9.6,-13.3%,2.4,-10.1
CCCCCCCN1N=C(C)C(C(=O)c2ccccc2)C1=O (stereo not given),-3.9,-24.7,-2.7,-0.5%,10.0,3.5

# Compound activity (PubChem)
